# In PubChem BioAssay (NCI):
# About 79,000 compounds went through this panel and 15% of them were active in at least one assay; those are over-represented in the sample as a whole. Values without a mark were called inactive. No stated cut-off is given here; in the data, active means growth inhibition above about 70%; inactive means the rest.
# Experiment: NCI Yeast Anticancer Drug Screen. Data for the mlh1 rad18 strain (AID 175)
# Details: S. cerevisiae mlh1 rad18 strain growth inhibition; at 50.0 µM; stronger effect = higher value
# Procedure: Growth inhibition of yeast strains with defined genetic alterations is measured as a screen for potential anti-cancer activity. Selected strains with alterations in DNA damage repair or cell cycle control were exposed to compounds and growth inhibition was measured relative to vehicle treated controls. The strain used in this assay is mlh1 rad18
row,Compound,growth inhibition [%]
1,NC(=O)c1ccc(N=C(N)N=C(N)N)cc1,-2.05
2,CC1(C)N=C(N)N=C(N)N1c1cccc(Br)c1,2.3
3,COc1ccc(C)cc1OC,-5.65
4,C[N+](C)=c1ccc2nc3c(cc(Nc4ccccc4)c4ccccc43)oc-2c1,39.2
5,CCn1c(=O)n(C)c2c(=O)n(C)c(=O)n(C)c21,2.2
6,COc1cc(C2c3cc4c(cc3C3OC(=O)C2C3CO)OCO4)cc(OC)c1OC (stereo not given),-3.85
7,COc1cccc(O)c1O,19.4
8,O=C1c2ccccc2C(=O)c2c1ccc(C(=O)O)c2[N+](=O)[O-],28
9,CCN(CC)c1ccc2nc3ccc(=[N+](CC)CC)cc-3oc2c1,-258
10,O=C(NC1CCCCC1)OCc1c(COC(=O)NC2CCCCC2)c(-c2ccc(Cl)c(Cl)c2)n2c1CCC2,6.9
11,CNC(=O)c1ccccc1CC1(O)c2ccccc2Oc2ccccc21,-8.55
12,O=[N+]([O-])c1ccc(-c2noc(-c3cccs3)n2)cc1,-11.8
13,O=[N+]([O-])c1ccc(Sc2ccncn2)c([N+](=O)[O-])c1,30.8
14,S=C(Nc1ccccc1)N1CCCCC1,-8.4
15,CC1(C(=O)O)NC(C(=O)O)Cc2c1[nH]c1ccccc21 (stereo not given),13.3
16,S=c1sc2ccccc2n1CN1CCCCC1,15.8
17,CN(C)c1ccc(CNC(C(=O)c2ccccc2)c2ccccc2)cc1 (stereo not given),-20.9
18,COc1ccc(Oc2c(I)cc(CC(NC(C)=O)C(=O)O)cc2I)cc1 (stereo not given),49.7
19,O=C(O)CCCCNC(=O)c1ccccc1,9.4
20,CCOC(=O)c1[nH]c(C)c(C(=O)O)c1C,-11.2

row,Compound,growth inhibition [%]
1,C=CC[N+](C)(C)C,7.4
2,Cc1ccccc1C1N=C2Oc3ccccc3C=C2C(=O)N1 (stereo not given),-32.5
3,OCCN1CCOCC1,27.2
4,CC(=O)OCCC(C)CCC=C(C)C (stereo not given),2.4
5,Cc1ccccc1N=C(c1ccccc1)C1C(=O)c2ccccc2C1=O,12.6
6,COc1ccc(/C(C#N)=C2C=C/C(=N/O)c3ccccc3\2)cc1,19.9
7,Cc1cccc(C(=O)N(C(C)C)C(C)C)c1,-0.35
8,O=C(O)/C=C/C(=O)NCc1ccccc1,26.7
9,CC(=O)OCC1OC(OC2=C(CC=C(C)C)C(=O)c3ccccc3C2=O)C(OC(C)=O)C(OC(C)=O)C1OC(C)=O (stereo not given),-6.6
10,Nc1ccc(C(=O)c2ccc(N)c(Br)c2)cc1Br,4.05
11,C/C(=C\c1ccc([N+](=O)[O-])cc1)C(=O)O,47.5
12,CC1=CC(C)(C)NC(=S)N1c1ccc(S(=O)(=O)O)c2cccc(S(=O)(=O)O)c12,-33.1
13,COc1cc(C(N)=O)cc(OC)c1OC,-2.65
14,O=C(O)c1ccc(S(=O)(=O)O)cc1,12.5
15,Cc1ccc(C(=O)NC2c3ccccc3Oc3ccccc32)cc1,-5
16,CC(=O)N(C)c1ccc([N+](=O)[O-])cc1,1.3
17,CC1(C)OC(=O)C(c2ccsc2)C(=O)O1,-3.7
18,CN(C)CCC(=O)c1ccc(O)cc1,-9.45
19,O=C(O)/C=C/c1ccc2c(c1)CCC2,42.2
20,CCOC(=O)c1coc(C(=O)OCC)c1C(=O)OCC,5.3
